NS1 inh – qHTS Assay for Inhibitors of Influenza NS1 Protein Function; Potency, µM (doses to about 46.1 µM), for inactives: top-dose activity, positive = more growth; 0.4% of 270,000 active; further: potency means the concentration at half of the fitted maximal effect; actives are rising curves; nearly all actives have a fitted effect of over 50% in size
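In this qHTS, NS1 from influenza A is expressed in budding yeast, where it slows growth. Cells are switched from glucose to 2% galactose medium (pH 6.0, -URA), treated with compound, and growth recovery is read at OD600.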
Pf growth 48h – Primary qHTS for delayed death inhibitors of the malarial parasite plastid, 48 hour incubation. Potency, µM (titrated, usually from 28.7 µM), for inactives: top-dose activity change, negative = inhibition, most hits filed as inhibitors. AID 504832, 2011. P. falciparum luciferase growth in erythrocytes, 48 h. 5.9% of 310,000 active; active means well fitted inhibition curve with a large enough effect; inconclusive means small, poorly fitted or top-dose-only effect, or another doubt; inactive means no such curve, though single readings can be large or run the other way; further: potency means the concentration at half of the fitted maximal effect; on the % scale 0 is the no-effect control and ±100 the full control effect
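A one-generation exposure of luciferase-tagged malaria parasites in RPMI 1640/Albumax erythrocyte culture, 37 C and 5% CO2. Inhibition is inferred from decreased luminescence after adding detection reagent.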
Shiga toxin inh – A qHTS for Small Molecule Inhibitors of Shiga Toxin | Vero cells, Shiga toxin protein synthesis inhibition reporter | inhibition, % at 38.7 µM | 9.2% of 290,000 active; in the data active means inhibition mostly above about 28%, no sharp cut-off; inactive means mostly below about 43%; further: 0% is about no effect
SARS PLpro yeast – qHTS of Yeast-based Assay for SARS-CoV PLP; S. cerevisiae expressing SARS-CoV PLpro, growth rescue; Potency, µM (titrated, usually from 32.9 µM), inactives show at the highest dose activity, positive = growth rescue, hits mostly activators; 0.19% of 330,000 active; further: potency means the concentration at half of the fitted maximal effect; 0% is about no effect; nearly all actives have a fitted effect of over 55% in size
Pf growth 96h – Primary qHTS for delayed death inhibitors of the malarial parasite plastid, 96 hour incubation; P. falciparum luciferase reporter growth, 96 h; Potency, µM (doses to about 28.7 µM), for inactives: at the highest dose activity change, negative = inhibition, most hits filed as inhibitors; 6.9% of 320,000 active; active means well fitted inhibition curve with a large enough effect; inconclusive means small, poorly fitted or top-dose-only effect, or another doubt; inactive means no such curve, though single readings can be large or run the other way; further: potency means the concentration at half of the fitted maximal effect; on the % scale 0 is the no-effect control and ±100 the full control effect
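Compounds incubated with erythrocytes infected by luciferase-expressing P. falciparum (2% hematocrit, 0.05% parasitemia final) for 96 hours, 37 C in 5% CO2. Growth inhibition scored as decreased luciferase luminescence.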
CHX counter – Cycloheximide Counterscreen for Small Molecule Inhibitors of Shiga Toxin | cell reporter, cycloheximide protein synthesis inhibition counterscreen | max response, % | 12% of 300,000 active; in the data active means max response mostly above about 13%, no sharp cut-off; inactive means mostly below about 14%; further: read at 38.3 µM for the half of the compounds with a filed dose; 0% is about no effect
* marks the source's active call; other numbers are inactive results; u = inconclusive; x = not tested or not shown; [ ] = dose if it differs, or a comment. Hits are enriched below; roughly 21% of the tested compounds scored in any of these assays. Unless noted, the call rests on the fitted dose curve.

SMILES	NS1 inh	Pf growth 48h	Shiga toxin inh	SARS PLpro yeast	Pf growth 96h	CHX counter
CCN(CC)CCn1c(=S)[nH]c2cc(C(=O)NCc3ccccc3Cl)ccc2c1=O	-5.9%	u	10.8	3.9%	96.2%	-2.2
c1cncc(-c2nc3ccccn3c2Nc2ccc3c(c2)OCCO3)c1	-43.5%	x	15.7	-3.7%	-16.3%	23.7
O=C(CSc1ccccc1)NCCc1ccc(F)cc1	1.0%	8.2%	x	5.2%	3.29µM*	28.6*
COc1ccc(N(Cc2cc3ccccc3[nH]c2=O)S(=O)(=O)c2ccc(OC)cc2)cc1	3.6%	-24.6%	18.6	4.3%	u	21.5
CCOc1nc(Nc2ccc(OC)c(Cl)c2)nc(OCC)n1	2.4%	x	-11.7	-4.2%	13.1µM*	-1.7
O=C1/C(=N/n2cnnc2)c2ccccc2N1Cc1ccccc1	-114.4%	-11.1%	-5.2	-27.0%	9.28µM*	-2.0
CCOc1ccc(C(c2c(NC(=O)c3ccccc3)sc(C)c2C)N2CCN(CCO)CC2)cc1 (configuration not stated)	8.0%	u	20.1	u	5.22µM*	15.6*
CCC1=NN(C(=O)c2ccc(Cl)cc2)C(O)(c2ccccc2)C1 (configuration not stated)	-14.7%	u	16.6	1.1%	3.29µM*	12.5
COc1ccc(CCN(C(=O)c2ccccc2)C2=CC3CCC(C2)N3C)cc1OC (configuration not stated)	3.9%	0.0%	-2.3	6.4%	x	3.2
CCOC(=O)N1CCC(NC(=O)C2=CCN(S(=O)(=O)c3ccc(OC)cc3)CC2)CC1	-0.8%	u	-3.6	-0.2%	u	1.8
Cc1nc(NC(=O)c2ccccc2)sc1-c1csc(NCc2ccccc2)n1	u	u	-5.7	-7.9%	x	18.7
COc1ccccc1CN1CC(C(=O)NCc2cc(F)ccc2C)CCC1=O (configuration not stated)	-0.2%	u	40.2*	-5.4%	u	31.9*
CCn1nc(C)c(/C=N\NC(=O)c2cccc(OC)c2)c1C	10.4%	3.0%	17.9	-15.7%	2.4%	11.0
CCc1ccc(C2/C=C\CNC(c3ccccc3)C(=O)N2Cc2ccc(C)cc2)cc1 (configuration not stated)	x	x	12.2	x	x	-3.9
c1cc(C2CCN(Cc3nc(-c4ccc5c(c4)OCO5)no3)CC2)ccn1	-2.5%	13.7%	-11.7	-1.4%	u	-2.0
O=C(NNc1c2ccccc2nc2ccccc12)c1ccc(O)cc1	-10.9%	u	-6.9	2.2%	-101.5%	23.5*
O=C(Nc1ccc(C(=O)NC2CCCCC2)cc1)c1cccnc1	1.8%	-14.1%	-5.1	3.5%	u	-1.9
COc1cccc(-c2nnc(-c3ccc(C(F)(F)F)cc3)o2)c1OC	-1.5%	168.8%	26.1	-4.6%	9.0%	20.8*
CCN1C(=O)[C@H]2[C@@H](c3ccc(-c4ccc5c(c4)OCO5)c(OC)c3)N[C@@](Cc3ccccc3)(C(=O)OC)[C@H]2C1=O	x	1.17µM*	x	-0.6%	u	x
Cc1sc(NC(=O)c2ccccc2)c(C(c2ccc(Cl)cc2)N2CCN(CCO)CC2)c1C (configuration not stated)	-11.9%	8.28µM*	17.6	1.5%	8.28µM*	3.1
N=c1c(C(=O)NCCc2ccccc2)cc2c(=O)n3ccccc3nc2n1CCCN1CCOCC1	4.8%	2.08µM*	-4.7	-1.7%	u	-4.5
CC1(C)C(=O)N(CCN2CCC(C(=O)c3ccc(F)cc3)CC2)c2ccccc21	-13.2%	14.7µM*	x	x	u	x
CCOC(=O)c1cc2nc(-c3ccco3)cc(C(F)(F)F)n2n1	1.6%	-12.9%	4.7	9.2%	28.7%	-5.3
CCN1CCCC1CNC(=O)Cn1nc(C)n2nc(-c3ccccc3)cc2c1=O (configuration not stated)	0.0%	16.6%	-5.8	-1.7%	-18.0%	0.7
CC/C(=N\NC(=O)c1csc(C)c1C)c1cccs1	-25.0%	175.8%	94.9*	-18.6%	86.6%	37.0*
SMILES	NS1 inh	Pf growth 48h	Shiga toxin inh	SARS PLpro yeast	Pf growth 96h	CHX counter
O=C(Nc1nccs1)c1ccc(Cl)nc1	-0.5%	55.8%	23.1	-3.8%	46.5%	26.0
COc1ccc(N2CCN(c3nc4ccc(C)cn4c(=O)c3C=O)CC2)cc1	4.3%	u	32.7	0.1%	-0.3%	3.0
O=C(CNC(=O)c1ccccc1F)c1ccccc1	2.5%	151.7%	42.1	-10.5%	-8.2%	34.5*
Cc1cccc(N(C(=O)Cn2nnc3ccccc32)C(C(=O)NCc2ccco2)c2ccncc2)c1C (configuration not stated)	-13.5%	u	-7.6	1.1%	x	-1.4
Cc1ccc(C)c(N2CCN(C(=O)C3CCCN(S(=O)(=O)c4c(C)noc4C)C3)CC2)c1 (configuration not stated)	-39.6%	11.7µM*	-3.6	-13.9%	-23.7%	-1.4
CCOc1ccc(S(=O)(=O)NCCC(=O)NCC2(N3CCCCC3)CCCCC2)cc1	3.7%	-4.6%	9.8	4.4%	u	-0.7
Cc1noc(C)c1CSc1nc2ccccc2n1CCc1ccccc1	-54.9%	u	-16.6	-18.8%	x	-3.4
Fc1ccc(N2Cc3ccsc3C=N2)cc1	x	u	63.1*	-0.3%	38.6%	25.1*
COc1ccc(C2/C=C\CN(S(=O)(=O)CC34CCC(CC3=O)C4(C)C)CC(=O)N2Cc2ccc(F)cc2)cc1 (configuration not stated)	x	x	-3.7	x	x	-3.9
CN(C)CCC[C@@H]1c2ccccc2Oc2ccc(C(F)(F)F)cc21	-8.1%	x	x	x	x	x
O=C(NCC1CCCO1)c1ccccc1NS(=O)(=O)c1ccc(F)cc1 (configuration not stated)	x	-0.3%	x	4.6%	u	x
CC(C)c1ccc(N(CC(=O)NCc2ccco2)C(=O)CCC(=O)Nc2ccccn2)cc1	14.2%	-2.9%	51.1*	-0.6%	0.738µM*	11.0*
COc1ccc(NC(=O)CCCc2ccccc2)c(OC)c1	-21.7%	32.4%	x	-0.6%	0.8%	19.0*
O=C(CSc1ncc(-c2ccccc2)n1-c1ccccc1)NCc1ccco1	-7.2%[9.22 µM]	-19.7%	11.2	-13.1%	1.7%	9.2

High-throughput results: PubChem BioAssay, National Center for Advancing Translational Sciences (NCATS)
